High-throughput results from PubChem BioAssay.
Pf apPOL inh = Pf-apPOL DNA polymerase inhibition. Recombinant Pf-apPOL, molecular beacon fluorescence, 1.5 h. inhibition, % at 10 µM. 0.25% of 210,000 active
mHTT CaM bind = inhibitors of human mutant huntingtin-calmodulin interaction. P42858. AlphaScreen His-mHTT/GST-CaM binding, luminescence. inhibition, % at 15 µM. 3.6% of 190,000 active;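 note: 0% = both proteins with DMSO and 100% = one protein alone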
An asterisk follows results filed as active; · = not tested or not shown. Only a selection was taken, and hits are over-represented in it overall. Cut-off read from the data, not from the text of the source: active = inhibition above about 50%; inactive = the rest.

SMILES	Pf apPOL inh	mHTT CaM bind
O=C(CCCc1ccccc1)N1CCCn2nc(-c3cccs3)cc2C1	-8	-4
Cc1c(CCC(=O)O)c(=O)oc2c(C)c(O)ccc12	7	0
Oc1c(C=Nc2ccc(F)cc2)[nH]c2ccc(Br)c(Cl)c12	10	5
COc1ccc2c(=O)c(Oc3ccccc3Br)c(C(F)(F)F)oc2c1	9	4
CC(=O)c1ccc(N2CC(C)OC(C)C2)c([N+](=O)[O-])c1 (stereo not drawn)	-8	·
O=C(C1CCCCC1)N1CCC(CCOc2ccncc2)CC1	-2	4
COc1ccc(OC)c(NC(=O)c2cc3cc4ccc(OC)cc4nc3o2)c1	-4	-2
CC1=C(C(=O)NCCCN2CCN(c3cc(C)ccc3C)CC2)C2(CCCCC2)OC1=O	0	12
COc1ccccc1CN1CCc2nc(N3CCN(c4ccccc4F)CC3)ncc2C1	1	10
O=C(NCc1ccc(Cl)cc1)c1cc(-c2cccc(Cl)c2)on1	-7	0
COc1ccccc1/C=C/CN1CCN(c2ccccc2)CC1	-4	32
O=C(Cc1nc(-c2ccccn2)n[nH]1)NC1CC1	-12	100*
COc1ccc(N2CC(c3nnc(NC(=O)Cc4ccc(F)cc4)o3)CC2=O)cc1 (stereo not drawn)	-1	73*
N#CCc1ccc(NC(=O)COc2ccc3c(c2)CCC3)cc1	-2	1
Cc1ccc2c(c1)N(C(=O)Nc1cccc(Br)c1)CC(C)O2 (stereo not drawn)	-4	0
Cc1ccc(C)c(NS(=O)(=O)c2cn(C)c3ncccc23)c1	91*	55*
O=S(=O)(Nc1ccc(Nc2ccccc2)cc1)c1ccc(F)cc1	-3	69*
Nc1ccc(Cl)cc1C(O)c1ccccc1 (stereo not drawn)	-6	-2
COc1ccc(/C=C2\C(=O)Nc3ccc(Br)cc32)cc1OC	-3	90*
Cc1ccc(N2COc3cc4c(cc3C2)OCO4)cc1C	-1	18
CN(C)c1cc(C(F)(F)F)cnc1C(N)=NO	2	·
COc1cc(/C=C2\SC(=N)NC2=O)ccc1Oc1ccc(C(F)(F)F)cc1[N+](=O)[O-]	-4	50*
Cc1c(Cl)cccc1S(=O)(=O)NCC1CCN(C(=O)COc2ccccc2)CC1	-5	0
CCCC1=NN(c2ccccc2)C(=O)/C1=C\c1cc(Br)c(O)c(OC)c1	-2	67*
CC(C)CCN1CCCC(c2nc(-c3cnccn3)n[nH]2)C1 (stereo not drawn)	4	34
SMILES	Pf apPOL inh	mHTT CaM bind
COCCn1cc2c3c(cccc31)CN(C(=O)Nc1cccc(F)c1)CC2	1	3
CCc1ccc(CNC(=O)C2CCN(c3cncnc3N3CCCC3)CC2)cc1	1	7
O=S(=O)(c1ccc2c(c1)CCC2)N1CCC(n2c(-c3ccoc3)nc3cccnc32)C1 (stereo not drawn)	-7	35
Cc1csc(-c2nnc(NC(=O)COc3ccccc3F)o2)c1	-22	17
Cc1cc2c(cc(C(=O)NCc3ccccn3)n2CC(C)C)s1	-13	70*
O=c1cc(-c2ccccc2)[nH][nH]1	-6	100*
Cc1[nH]nc(-c2ccc(O)c(C)c2O)c1Oc1ccc(F)cc1	8	55*
COc1ccccc1NC(=O)N1CCC2(CC1)Nc1cc(F)ccc1-n1cccc12	-9	57*
O=C(O)CCCc1ccc2c(c1)OCCO2	-2	·
CCC(=O)N1c2ccccc2NC2=C(C(=O)CC(C)(C)C2)C1c1ccc2c(c1)OCO2 (stereo not drawn)	-5	-4
Cc1nnsc1C(=O)N1CCC(CNC(=O)C(=O)NCC2CCCO2)CC1 (stereo not drawn)	10	-4
COc1ccc(C2(C(=O)N3CCC(c4nncn4C)CC3)CC2)cc1	-3	0
Cc1ccc2c(c1C)NC(c1ccc([N+](=O)[O-])cc1)C1CC=CC21 (stereo not drawn)	0	62*
Nc1ccc(-c2nc3ccccc3n2CCCOc2ccccc2)cc1	12	51*
CCN(CC)C(=O)CN1C(=O)C(=O)c2cc(Br)ccc21	·	97*
CC(C)N1C(=O)C(C)(C(=O)NCc2ccc(Br)cc2)Oc2cccnc21 (stereo not drawn)	-7	95*
C=CCNC(=O)c1c[nH]c2ccc(S(=O)(=O)N(CC)c3ccc(F)cc3)cc2c1=O	-10	15
CCOc1ccc(/C=C2\C(=O)Nc3ccc(Br)cc32)cc1	-8	40
C[N+](C)(C)CC(O)COc1ccc(C23CC4CC(CC(C4)C2)C3)cc1 (stereo not drawn)	-10	24
